# Laboratory results taken from PubChem BioAssay AID1259422 (The Scripps Research Institute Molecular Screening Center, 2018).
# The campaign covered roughly 640,000 compounds. About 9,300 (1.5%) were called active. Rule as the data show it: active = inhibition above about 32%; inactive = the rest. What follows is part of a selection rich in actives, with near analogues and random picks from the rest.
# Assay: TEAD-YAP interaction inhibition, primary screen, TEAD-YAP interaction inhibitor project, luminescence, HEK-TIYL cells (AID 1259422);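 also: 0% = median of test compound wells and 100% = reference inhibitor wells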
# Conditions: TEAD-Gal4/YAP UAS-luciferase luminescence, at 9.12 µM, active compounds read high
row,Structure (SMILES),inhibition
1,Cc1ccc(NC(=O)c2cc(S(=O)(=O)N3CCN(c4cccc(Cl)c4)CC3)ccc2F)cc1F,-4.95% (inactive)
2,COc1ccc(N2Cc3cccc(C(=O)NCC(OC)OC)c3C2=O)cc1,-8.73% (inactive)
3,CCCCCNC(=O)c1cc(C)nc2ccccc12,2.15% (inactive)
4,COc1ccc(OC(C)C(=O)Nc2ccc3ccccc3c2)cc1 (stereo not given),39.1% (active)
5,C(/C=C/c1ccccc1)=Nc1ccc(N2CCOCC2)cc1,18.8% (inactive)
6,O=C(O)c1cc(-c2ccc(-c3ccccc3)cc2)nc2ccccc12,84.8% (active)
7,COc1cc(CN2CCN(c3ccccc3OC)CC2)cc(OC)c1,4.91% (inactive)
8,CCCCSc1nnc2c(n1)OC(c1cccc(Cl)c1)Nc1ccccc1-2 (stereo not given),-39.8% (inactive)
9,Cc1ccc(Cc2cnc(NC(=O)CCl)s2)cc1,24.8% (inactive)
10,COc1ccc(NC(=O)/C=C\c2cccc3ccccc23)c(OC)c1,2.51% (inactive)
11,Cc1c(CN2CCCC(CNC(=O)c3ccc4c(c3)OCO4)C2)[nH]c2ccccc12 (stereo not given),13.5% (inactive)
12,COc1ccc(CCNc2nc(-c3c(C)noc3C)nc3c2ncn3-c2ccsc2)cc1,-2.43% (inactive)
13,COc1ccc(-c2noc(CNC(=O)c3ccc(Br)cc3)n2)cc1,-8.01% (inactive)
14,COc1ccc(CC(=O)N/N=C(\C)c2ccccn2)cc1OC,2.58% (inactive)
15,COc1ccccc1NC(=O)C(=O)NCc1ccc(Cl)cc1,1.06% (inactive)
16,CC1=C(C(=O)OCCOc2ccccc2)C(c2cccc(Cl)c2Cl)C2=C(CC(c3ccccc3)CC2=O)N1 (stereo not given),5.89% (inactive)
17,CCCOCc1c[nH]c(=O)[nH]c1=O,-4.81% (inactive)
18,C=CCSc1nnc2c3ccccc3n(CCc3ccccc3)c2n1,41.4% (active)
19,COc1cccc(/C=C2\SC(=S)N(c3ccc(C(=O)O)c(O)c3)C2=O)c1OC,47.1% (active)
20,CC(C)n1cnc2c(NCCCN3CCCC3=O)nc(-c3csc4ccccc34)nc21,3.47% (inactive)
21,COc1ccc(-n2nnnc2-c2nc3ccccc3s2)cc1,74.2% (active)
22,COc1ccc(N=C2SC(C(=O)NCCc3ccccc3)CC(=O)N2CCc2ccc(OC)c(OC)c2)cc1 (stereo not given),7.83% (inactive)
23,O=C(NC(=O)c1ccccn1)NC(c1ccccc1)c1ccccc1,-3.05% (inactive)
24,C/C(=N\NC(=O)c1cccc(Br)c1)c1cc2ccc(O)cc2oc1=O,-10.3% (inactive)

row,Structure (SMILES),inhibition
1,COc1cccc(C2(NC(=O)CN3C(=O)NC4C3N(C)C(=O)N4C)CCCC2)c1 (stereo not given),4.87% (inactive)
2,O=C(O)C1CCCCC1C(=O)N1CCN(c2nc(-c3ccccc3Cl)c3cc(Br)ccc3n2)CC1 (stereo not given),-2.46% (inactive)
3,COc1ccc2oc(=O)c(-c3csc(NC(=O)c4ccccc4)n3)cc2c1,1.86% (inactive)
4,Cc1nn(C)c(C)c1-c1cncc(C(=O)NCc2cccc(C(F)(F)F)c2)c1,-3.32% (inactive)
5,Cc1ccsc1C(=O)NCC1CCC2(CCN(C(=O)c3ccc(F)cc3)CC2)O1 (stereo not given),-0.6% (inactive)
6,CCOC(=O)N1CCN(S(=O)(=O)c2ccc(C(=O)Nc3ccc(F)cc3F)cc2)CC1,58.1% (active)
7,CCOC(=O)C1=C(C)NC2=C(C(=O)c3ccccc32)C1c1cc(Br)c(OC)c(OC)c1 (stereo not given),57.2% (active)
8,Cc1ccc(Oc2ccc(NC(=O)c3ccc(Br)c([N+](=O)[O-])c3)cc2)cc1,20.9% (inactive)
9,CN(C)CCCn1c(-c2ccc(Cl)cc2)csc1=Nc1ccccc1,5.26% (inactive)
10,Cc1ccc(S(=O)(=O)Nc2ccccc2C(=O)NN)cc1,12.8% (inactive)
11,CCOc1ccc(NC(=O)c2ccc3c(=O)n(-c4ccc(F)cc4)c(=S)[nH]c3c2)cc1,4.1% (inactive)
12,Cc1cnc(Nc2ccc3ncccc3c2)nc1Nc1ccccc1,29.6% (inactive)
13,NC(=O)C1(N2CCCCC2)CCN(C(=O)Nc2ccc(Cl)cc2)CC1,3.68% (inactive)
14,Cc1cc(NC(=O)c2c(F)cccc2Cl)ccc1N1CCCCC1=O,-2.91% (inactive)
15,C=C(C)C1C=C(C)/C(=N/NC(=O)c2ccc(N3CCCC3=O)cc2)CC1 (stereo not given),0.92% (inactive)
16,Cc1cccc(Cc2cnc(NC(=O)COc3cccc(C)c3)s2)c1,5.87% (inactive)
17,CCN1CCN(CC(=O)NCc2ccccc2Cl)C(=O)C1=O,2.39% (inactive)
18,NC(=O)N/N=C/c1cn(-c2ccccc2)nc1-c1cc2ccccc2oc1=O,40.6% (active)
19,CC(=O)c1c(C)[nH]c(C(=O)N2CCN(c3ccc(Cl)cc3)CC2)c1C,12.3% (inactive)
20,CCN1C(=O)N/C(=C/c2ccccc2OCc2ccc(C(=O)O)cc2)C1=O,-1.26% (inactive)
21,CC(C)(C)NC(=O)CCc1nc(-c2ccc(C(C)(C)C)cc2)no1,50.6% (active)
22,COc1cc(/C=N/NC(=O)CC(=O)NCC(C)C)ccc1O,8.56% (inactive)
23,CCc1ccc(OCCOCCNCCN)cc1,13% (inactive)
24,O=C1CN(c2ccccc2F)C(=O)CN1/N=C/c1ccccc1Cl,-10.8% (inactive)

row,Structure (SMILES),inhibition
1,Cc1ccc(C(NC(=O)Cc2ccccc2)c2ccc3cccnc3c2O)cc1 (stereo not given),82.5% (active)
2,CC(C)(C)c1ccc(OCC(=O)Nc2ccccc2[N+](=O)[O-])cc1,2.77% (inactive)
3,O=C1c2cc(S(=O)(=O)N3CCCC3)ccc2-c2ccc(S(=O)(=O)N3CCCC3)cc21,-1.36% (inactive)
4,CCc1ccccc1NC(=O)c1cc2ccccc2oc1=O,-2.07% (inactive)
5,CCN1C/C(=C/c2ccc(NC(C)=O)cc2)C(=O)/C(=C/c2ccc(NC(C)=O)cc2)C1,77.6% (active)
6,O=C(NC1CCCCC1)c1ccc(Cn2c(=S)[nH]c3cc4c(cc3c2=O)OCO4)cc1,-6.89% (inactive)
7,O=S(=O)(c1ccc(Br)c2ccccc12)N1CCN(Cc2ccccc2)CC1,14.9% (inactive)
8,COc1cccc(CCC(=O)N2CCC(CCC(=O)N(C)Cc3ccccc3)CC2)c1,4.53% (inactive)
9,CCOc1cccc(-c2cc(C(=O)N/N=C/c3ccccc3O)[nH]n2)c1,-2.87% (inactive)
10,Cc1cc(C)nc(/N=C(\N)Nc2cccc(C(F)(F)F)c2)n1,36.7% (active)
11,Cc1ccc(NC(=O)c2ccccc2Br)cc1C,-49% (inactive)
12,COc1ccc(N2CCN(S(=O)(=O)c3ccc(Cl)cc3)CC2)c([N+](=O)[O-])c1,6.09% (inactive)
13,Cc1ccc(-c2noc(CCC(=O)N(C)c3ccccc3Cl)n2)cc1,13.7% (inactive)
14,C/C(=C\c1ccccc1)C(=O)Nc1ccccc1C(=O)O,36.6% (active)
15,Cc1cc(C)nc(N2CCN(S(=O)(=O)c3ccc(C)c(Cl)c3)CC2)n1,1.94% (inactive)
16,O=C(NC1CCN(Cc2ccccc2)CC1)c1cccc(Nc2nccc3ccccc23)c1,2.07% (inactive)
17,COc1cc(/C=N/NC(=O)c2cccs2)cc(OC)c1OC,-55.4% (inactive)
18,COc1ccc2oc(=O)c(S(=O)(=O)c3ccc(C)cc3)cc2c1,7.59% (inactive)
19,Cc1ccc(-c2cnn3c(NCc4ccc5c(c4)OCO5)ccnc23)cc1,-8.18% (inactive)
20,O=C1N[C@H](Cc2ccc(O)cc2)C(=O)N2CCN(C(=O)Oc3ccc(Cl)cc3)C[C@H]12,-0.03% (inactive)
21,CS(=O)(=O)c1ccc(C(=O)OCC(=O)c2ccc3c(c2)OCCO3)cc1[N+](=O)[O-],2.27% (inactive)
22,O=C(NCCOc1ccccc1)c1cnc(N2CCN(c3ccccn3)CC2)s1,-4.73% (inactive)
23,CCC1CCCCN1C(=O)c1sc2ncnc(N3CCN(c4ccc(OC)cc4)CC3)c2c1C (stereo not given),7.77% (inactive)
24,O=C(Nc1ccc(Cl)c(C(=O)O)c1)c1ncn[nH]1,1.11% (inactive)

row,Structure (SMILES),inhibition
1,Cc1cccc(N2CC(O)=C(c3nc4ccccc4c(=O)[nH]3)C2=N)c1C,46.8% (active)
2,COc1ccc(C2=CC(c3ccc(OC)c(OC)c3)n3ncnc3N2)cc1OC (stereo not given),3.8% (inactive)
3,Cc1ccc2oc(=O)c3cnn(CC(=O)N4CCN(c5ccccn5)CC4)c3c2c1,1.66% (inactive)
4,COc1ccc(C(C)=O)c(OC(=O)Cc2cc(OC)c(OC)c(OC)c2)c1,12.9% (inactive)
5,Fc1ccc(CN2CCOCC2)cc1F,-5.29% (inactive)
6,Cc1cccc(-c2nc(-c3ccc(Cl)cc3)no2)c1,-40.1% (inactive)
7,OCCNc1nc(N2CCCC2CO)nc2c1ncn2-c1ccsc1 (stereo not given),14.6% (inactive)
8,Cn1c(/C(C#N)=C/c2ccccc2)nc2ccccc21,2.92% (inactive)
9,Cc1nc(C)c(-c2csc(Nc3ccc(Br)cc3)n2)s1,52.5% (active)
10,O=c1c2ccccc2ncn1CCCCOc1ccccc1F,5.72% (inactive)
11,COc1ccc(OCCSc2nnc3nc(C)cc(C)n23)cc1,0.54% (inactive)
12,c1ccc(Nc2nc(Nc3ncccn3)nc3c2ncn3-c2ccccc2)cc1,-25.3% (inactive)
13,COc1cc(OC)cc(-n2nc(C(=O)N3CCN(c4cccc(Cl)c4)CC3)c3ccccc3c2=O)c1,9.86% (inactive)
14,Cc1ccccc1C(=O)Nc1ccc(Br)c(Cl)c1,-77.6% (inactive)
15,COc1cc(NS(=O)(=O)c2ccc(N/C=C\C(=O)c3cccs3)cc2)nc(OC)n1,-5.11% (inactive)
16,CCOC(=O)c1c(NC(=O)c2ccccc2)sc(C(=O)Nc2ccccc2OC)c1C,0.4% (inactive)
17,Cc1ccc(Nc2nc(N/N=C/c3ccccc3O)nc(N3CCOCC3)n2)cc1Cl,-11% (inactive)
18,Cc1ccc(Nc2nc(-c3ccccn3)cs2)cc1C,49.9% (active)
19,CC12CCC(C(=O)N(NC(=O)c3ccccc3O)C1=O)C2(C)C (stereo not given),74.3% (active)
20,CN(C)c1ccc(/C=N/Nc2nc(-c3ccccc3)cs2)cc1,-3.84% (inactive)
21,C=CCNc1ccc([N+](=O)[O-])cc1C#N,3.17% (inactive)
22,Cc1c(C(=O)Nc2ccc(F)cc2F)sc2ncnc(N3CCc4ccccc4C3)c12,12.9% (inactive)
23,Cc1ccc(NC(=O)/C(=C/c2ccc(Cl)cc2)NC(=O)c2ccco2)cc1,-3.43% (inactive)
